Test results: PubChem BioAssay AID1159580 (chemical genetic matrix, 2015)
Values joined by “and” are separate entries in the source; they are usually repeats but may differ in a detail not shown here. Equal values may be shown once. In all, about 5,500 compounds went through this assay and about 2,000 (36%) were called active. Not shown: some 18% with an inconclusive outcome. Cut-off read from the data, not from the text of the source: active = normalized growth mostly below about 0.91 (no sharp cut-off); inconclusive = no clear call, values can overlap the other calls; inactive = mostly above about 0.92. The list shows a part of the results.

Assay: chemical genetic growth profiling, strain panel (AID 1159580);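 note: tested at 20 µM; growth read once vehicle control cultures reached saturation at 30 °C; 1 = growth at the plate median or of vehicle wells; lower values mean less growth of the strain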
Settings: S. cerevisiae deletion strains, growth OD

Measured: normalized growth

COc1ccc(C(=O)/C=C/c2ccccc2)cc1
inactive: locus YAL021C, strain ccr4, stronger effect = lower value 1.01 | locus YAL026C, strain drs2, stronger effect = lower value 0.924 | locus YAL030W, strain snc1, stronger effect = lower value 0.951 | locus YBL061C, strain skt5, stronger effect = lower value 0.947 | locus YBR171W, strain sec66, stronger effect = lower value 0.939 | locus YBR229C, strain ROT2, stronger effect = lower value 0.991 | locus YBR231C, strain swc5, stronger effect = lower value 0.927 | locus YBR279W, strain paf1, stronger effect = lower value 0.951 | locus YCL069W, strain vba3, stronger effect = lower value 0.944 | locus YCR088W, strain abp1, stronger effect = lower value 0.965 | locus YDL005C, strain med2, stronger effect = lower value 0.992 | locus YDL035C, strain GPR1, stronger effect = lower value 0.921 | locus YDL040C, strain nat1, stronger effect = lower value 1.01 | locus YDL101C, strain DUN1, stronger effect = lower value 0.941 | locus YDL185W, strain tfp1, stronger effect = lower value 0.942 | locus YDR001C, strain nth1, stronger effect = lower value 0.982 | locus YDR069C, strain doa4, stronger effect = lower value 0.995 | locus YDR150W, strain NUM1, stronger effect = lower value 1.01 | locus YDR159W, strain sac3, stronger effect = lower value 0.956 | locus YDR162C, strain NBP2, stronger effect = lower value 0.965 | locus YDR195W, strain ref2 1.1 | locus YDR297W, strain sur2, stronger effect = lower value 0.939 | locus YDR334W, strain swr1, stronger effect = lower value 0.999 | locus YDR388W, stronger effect = lower value 0.955 | locus YEL037C, strain rad23, stronger effect = lower value 0.982 | locus YER015W, strain faa2, stronger effect = lower value 0.956 | locus YER111C, strain swi4, stronger effect = lower value 0.968 | locus YER167W, strain BCK2, stronger effect = lower value 0.994 | locus YFR010W, strain ubp6, stronger effect = lower value 0.96 | locus YGL167C, strain pmr1, stronger effect = lower value 0.971 | locus YHR013C, strain ard1, stronger effect = lower value 0.947 | locus YHR027C, strain rpn1, stronger effect = lower value 0.939 | locus YHR079C, strain IRE1 (second series), stronger effect = lower value 0.932 | locus YHR094C, strain hxt1, stronger effect = lower value 0.941 | locus YIL066C, strain RNR3, stronger effect = lower value 0.919 | locus YIL073C, strain SPO22, stronger effect = lower value 0.889 | locus YIL125W, strain kgd1, stronger effect = lower value 0.985 | locus YJL092W, strain hpr5, stronger effect = lower value 0.965 | locus YJL115W, strain asf1, stronger effect = lower value 0.984 | locus YJL134W, strain LCB3, stronger effect = lower value 0.99 | locus YJL154C, strain vps35, stronger effect = lower value 0.995 | locus YJL168C, strain set2, stronger effect = lower value 0.959 | locus YJL187C, strain SWE1 (second series), stronger effect = lower value 0.908
0.95 (inactive) and 0.812 (active): locus YHR030C, strain SLT2, stronger effect = lower value
active: locus YBR009C, strain hhf1, stronger effect = lower value 0.825 | locus YBR021W, strain FUR4, stronger effect = lower value 0.782 | locus YBR023C, strain chs3, stronger effect = lower value 0.911 | locus YCL011C, strain gbp2, stronger effect = lower value 0.902 | locus YCL016C, strain dcc1, stronger effect = lower value 0.876 | locus YCL029C, strain bik1, stronger effect = lower value 0.822 | locus YCL061C, strain MRC1, stronger effect = lower value 0.846 | locus YDL074C, strain BRE1, stronger effect = lower value 0.738 | locus YDL192W, strain arf1, stronger effect = lower value 0.832 | locus YDR101C, strain arx1, stronger effect = lower value 0.867 | locus YDR137W, strain rgp1, stronger effect = lower value 0.845 | locus YDR318W, strain mcm21, stronger effect = lower value 0.798 | locus YDR335W, strain msn5, stronger effect = lower value 0.889 | locus YDR392W, strain spt3, stronger effect = lower value 0.194 | locus YDR502C, strain sam2, stronger effect = lower value 0.787 | locus YEL003W, strain gim4, stronger effect = lower value 0.856 | locus YEL061C, strain CIN8 (second series), stronger effect = lower value 0.844 | locus YER016W, strain bim1, stronger effect = lower value 0.91 | locus YER110C, stronger effect = lower value 0.873 | locus YER155C, strain BEM2 (second series), stronger effect = lower value 0.268 | locus YER155C, strain BEM2, stronger effect = lower value 0.686 | locus YGL078C, strain dbp3, stronger effect = lower value 0.906 | locus YGL086W, strain mad1, stronger effect = lower value 0.779 | locus YGL173C, strain kem1, stronger effect = lower value 0.889 | locus YGL227W, strain vid30, stronger effect = lower value 0.892 | locus YGL240W, strain doc1, stronger effect = lower value 0.762 | locus YGL248W, strain PDE1, stronger effect = lower value 0.824 | locus YGL253W, strain hxk2, stronger effect = lower value 0.908 | locus YGR135W, strain pre9, stronger effect = lower value 0.696 | locus YGR252W, strain gcn5, stronger effect = lower value 0.629 | locus YHR079C, strain IRE1, stronger effect = lower value 0.756 | locus YHR129C, strain ARP1, stronger effect = lower value 0.87 | locus YHR142W, strain chs7, stronger effect = lower value 0.767 | locus YHR200W, strain rpn10, stronger effect = lower value 0.866 | locus YIR030C, strain dcg1, stronger effect = lower value 0.888 | locus YJL095W, strain BCK1 (second series), stronger effect = lower value 0.886 | locus YJL095W, strain BCK1, stronger effect = lower value 0.544 and 0.84 | locus YJL129C, strain trk1, stronger effect = lower value 0.859 | locus YJL164C, strain tpk1, stronger effect = lower value 0.887 | locus YJL166W, strain qcr8, stronger effect = lower value 0.746
